Compound activity deposited in PubChem by National Center for Advancing Translational Sciences (NCATS).
In the library only some 12% were active in any assay of this set; here they are far more common.
AmpC inh detg: blocks E. coli AmpC beta-lactamase in detergent assay; AID 485294; P00811; Potency, µM (top dose mostly 114 µM), hits mostly inhibitors; hit rate 0.041% among 370,000; AmpC hydrolysis of nitrocefin, absorbance 480 nm, 0.01% Triton; note: nearly all actives have a fitted effect of over 25% in size
Target sequence (P00811 whole entry, looked up): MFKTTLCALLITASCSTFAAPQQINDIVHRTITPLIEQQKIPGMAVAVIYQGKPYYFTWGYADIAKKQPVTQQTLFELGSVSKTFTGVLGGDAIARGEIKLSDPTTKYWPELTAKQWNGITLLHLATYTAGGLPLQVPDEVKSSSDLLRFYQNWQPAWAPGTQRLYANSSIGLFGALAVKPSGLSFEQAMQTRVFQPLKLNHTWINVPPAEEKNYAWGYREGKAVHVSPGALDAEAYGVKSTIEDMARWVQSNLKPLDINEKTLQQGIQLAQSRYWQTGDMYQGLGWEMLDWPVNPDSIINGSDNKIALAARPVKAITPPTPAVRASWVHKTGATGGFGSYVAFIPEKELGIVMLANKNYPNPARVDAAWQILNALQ
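AmpC (5.3 nM in the dispensed reagent) in 20 mM phosphate pH 7.0 with 0.01% (detergent screen) or 0.0001% Triton X-100 was preincubated with compounds for 15 min at room temperature. Nitrocefin was then added from an 800 uM solution, and hydrolysis was followed at 480 nm.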
Sm TGR block: blocks Schistosoma mansoni thioredoxin glutathione reductase; hit rate 3% among 360,000; Potency, µM (highest dose often 114 µM), actives largely listed as inhibitors; purified TGR, DTNB reduction, TNB absorbance 405 nm; Q962Y6; note: nearly all actives have a fitted effect of over 60% in size
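Kinetic colorimetric format: TGR-catalysed, NADPH-driven DTNB reduction monitored via TNB absorbance. Enzyme dispensed at 20 nM; compound exposure 15 min at room temperature before reaction start.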
AmpC no deterg: AmpC beta-lactamase inhibition without detergent. hit rate 0.52% among 330,000. AmpC nitrocefin hydrolysis, absorbance 480 nm, 0.0001% Triton. P00811. Potency, µM (highest dose often 57.1 µM), actives largely listed as inhibitors; note: nearly all actives have a fitted effect of over 20% in size
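20 mM phosphate pH 7.0 + 0.01% (detergent screen) or 0.0001% Triton X-100; 5.3 nM AmpC reagent; cpd preinc 15 min RT; nitrocefin (800 uM stock) to start; A480 q20 s × 4 min; Activity was normalised to no-enzyme and no-compound control wells.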
Pf growth 48h: P. falciparum growth inhibition at 48 hours (one generation). AID 504832. hit rate 5.9% among 310,000. P. falciparum luciferase growth in erythrocytes, 48 h. Potency, µM (doses to about 28.7 µM), hits mostly inhibitors
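In quantitative HTS format, infected erythrocytes bearing luciferase-reporter parasites were treated for a single generation at 37 C. Luminescence after adding detection reagent served as the growth measure.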
Pf growth 96h: P. falciparum growth inhibition at 96 hour, primary screen for plastid delayed-death inhibitors; P. falciparum luciferase reporter growth, 96 h; Potency, µM (doses to about 28.7 µM), hits mostly inhibitors; hit rate 6.9% among 320,000
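Plates of compound plus infected erythrocytes (2% hematocrit, 0.05% parasitemia final) incubate 96 hours, 37 C, 5% CO2. Detection reagent added; reduced luminescence from the parasites' luciferase reporter flags inhibition.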
SARS PLP yeast: inhibitors of SARS-CoV papain-like protease in yeast; hit rate 0.19% among 330,000; Potency, µM (series often up to 32.9 µM), most hits filed as activators; AID 485353; S. cerevisiae expressing SARS-CoV PLpro, growth rescue; calls by dose curve; note: nearly all actives have a fitted effect of over 55% in size
Of the large screens only hits and unclear results are named; the others gave an inactive call. Unless noted, calls come from the whole dose curve; as a rule, active = well fitted curve in the direction sought with a large enough effect; inconclusive = small, poorly fitted or top-dose-only effect, or another doubt; inactive = no such curve, though single readings can be large; an effect the other way counts as inactive or inconclusive.

O=C(NCc1cccs1)c1ccc2c(=O)n3nc(Nc4ccccc4)sc3nc2c1	none (no result: AmpC no deterg, Pf growth 48h, Pf growth 96h, SARS PLP yeast)
Cc1ccc(C)c(S(=O)(=O)c2nnn3c2nc(N2CCCCC2)c2sccc23)c1	none (no result: AmpC no deterg, Pf growth 48h, Pf growth 96h, SARS PLP yeast)
O=C(N/N=C/c1cccc(F)c1)c1cc(-c2ccco2)nc2ccccc12	Sm TGR block inconclusive
CCn1cc(-c2csc(N)n2)c(C)n1	Pf growth 96h inconclusive
COc1cc2c(cc1OC)C1O[C@](c3ccsc3)(C2)Oc2cc(C)n(Cc3ccccc3)c(=O)c21	Sm TGR block inconclusive, Pf growth 48h inconclusive, Pf growth 96h inconclusive
O=C(OCCCc1cc2ccccc2c(=O)o1)c1ccc(F)cc1	Sm TGR block 35µM
Cc1ccc(-c2nnc(SCC(=O)NC3CCS(=O)(=O)C3)nc2-c2ccc(C)cc2)cc1 (configuration not stated)	Pf growth 48h inconclusive, Pf growth 96h inconclusive
COc1ccc(C(=O)Nc2c(N)nc(SCC(=O)NCC3CCCO3)[nH]c2=O)cc1 (configuration not stated)	none
CCCc1cc(NC(=O)COC(=O)c2ccc(O)cc2O)n(-c2ccccc2)n1	none (no result: AmpC inh detg, Sm TGR block, Pf growth 48h, Pf growth 96h)
O=C(Nc1ccc([N+](=O)[O-])cc1)Nc1ccc(Cl)cc1F	Pf growth 48h 4.1µM
CCOc1ccc(-n2c(SCC(=O)Nc3cc(C)ccc3C)nc3c([nH]c4ccccc43)c2=O)cc1	none (no result: AmpC no deterg, Pf growth 48h, Pf growth 96h, SARS PLP yeast)
Cc1c(C(=O)NCc2cccnc2)oc2ccc(S(=O)(=O)N3CCCC(C)C3)cc12 (configuration not stated)	Pf growth 48h inconclusive, Pf growth 96h 5.9µM (no result: AmpC no deterg, SARS PLP yeast)
CCCC(=O)c1cc(F)c(N2CCOCC2)cc1C	Pf growth 96h 1.3µM
COc1ccc(CCNc2nc(SCc3ccccc3Cl)nc3ccccc23)cc1OC	none (no result: AmpC no deterg, Pf growth 48h, Pf growth 96h, SARS PLP yeast)
O=C(CSc1nccn1-c1cccc(Cl)c1)Nc1ccc2c(c1)OCO2	none (no result: AmpC no deterg, Pf growth 48h, Pf growth 96h, SARS PLP yeast)
CCC(=O)Oc1ccc2c(c1)O/C(=C\c1ccco1)C2=O	Sm TGR block 11µM
CN(C)C(=O)Nc1ccccc1CC[N+](=O)[O-]	none
COc1ccc(N2C(=O)CSC2c2ccc(F)cc2)cc1 (configuration not stated)	Pf growth 96h inconclusive
O=S(=O)(Nc1nnc(C2CC2)s1)c1ccccc1	none
CC(=O)[O][Hg][c]1ccccc1	Pf growth 48h 1.5µM, Pf growth 96h 3µM (no result: AmpC inh detg, Sm TGR block, AmpC no deterg, SARS PLP yeast)
CC(C)Cn1c(SC(C)C(=O)Nc2ccc3c(c2)OCCO3)nc2ccccc2c1=O (configuration not stated)	Pf growth 48h inconclusive (no result: Pf growth 96h)
CCOC(=O)c1c(NC(=O)CSc2nnc(-c3c[nH]c4ccccc34)n2CC)sc2c1CCCC2	AmpC no deterg 1.4µM, Pf growth 48h inconclusive, Pf growth 96h 12µM
COC(=O)C(NC(=O)CNS(=O)(=O)c1ccc(Br)cc1)c1ccccc1 (configuration not stated)	AmpC inh detg inconclusive, Pf growth 48h 10µM
CN1CCC(N(C)S(=O)(=O)c2ccc(NC(=O)COc3ccc(Br)cc3Cl)cc2)CC1	Pf growth 48h 4.1µM, Pf growth 96h 2.1µM
CC1CCCCN1C(=S)NC(=O)c1cc(Br)ccc1Cl (configuration not stated)	Pf growth 48h inconclusive, Pf growth 96h 13µM
CCc1ccc(C(=O)COC(=O)CNC(=O)c2ccc(N3C(=O)c4ccccc4C3=O)cc2)cc1	Pf growth 96h 15µM
O=C(CSc1oc(-c2ccco2)nc1S(=O)(=O)c1ccccc1)NCC1CCCO1 (configuration not stated)	Sm TGR block 16µM
COc1ccc(CNC(=O)C2CCN(c3nc4ccc(C)cc4[nH]3)CC2)cc1	none (no result: AmpC no deterg, Pf growth 48h, Pf growth 96h, SARS PLP yeast)
C1=C[C@@H]2CCN(Cc3ccccc3)Cc3cccc(c32)C1	Sm TGR block inconclusive, Pf growth 48h 8.3µM, Pf growth 96h 7.4µM
CCN(CC)C(NC(=O)c1ccccc1)C(=O)c1ccccc1 (configuration not stated)	Sm TGR block 79µM
Cn1c(=O)n(C)c2cc(NC(=O)c3ccc(F)cc3)c(Br)cc21	Pf growth 48h inconclusive, Pf growth 96h 2.9µM
COc1ccc(/C=C2\Oc3cc(OC(=O)N4CCOCC4)ccc3C2=O)cc1	Pf growth 48h inconclusive, Pf growth 96h inconclusive
CC(=O)N1CCCc2cc(S(=O)(=O)NCc3ccccc3Cl)ccc21	none (no result: AmpC no deterg, Pf growth 48h, Pf growth 96h, SARS PLP yeast)
CCn1cc(C(=O)O)c(=O)c2cc(F)c(N3CCN(S(=O)(=O)c4ccc(NC(C)=O)cc4)CC3)cc21	Pf growth 48h 6.6µM, Pf growth 96h inconclusive
CC(=O)c1cccc(NC(=S)N2CCN(S(=O)(=O)c3ccc(F)cc3)CC2)c1	Pf growth 48h inconclusive, Pf growth 96h inconclusive
O=C(c1ccc(C(F)(F)F)cc1)N1CCC(=O)N(C(COCc2ccc(C(F)(F)F)cc2)Cc2ccccc2)CC1 (configuration not stated)	Pf growth 48h inconclusive, Pf growth 96h 9.3µM
Cc1ccc(Nc2ccccc2)cc1	Pf growth 96h inconclusive
Cc1ccc(C)c(NC(=O)C(Sc2nncn2C)c2ccccc2)c1 (configuration not stated)	Sm TGR block 89µM, Pf growth 96h inconclusive
Cc1ccc2cc(C)c3nnc(SCC(=O)N4CCCc5ccccc54)n3c2c1C	Pf growth 48h 9.3µM, Pf growth 96h 5.2µM
N#Cc1ccc(C(=O)OCCc2cc3ccccc3c(=O)o2)cc1	none
CCc1ccc(/C=C2\Oc3cc(OC(=O)N4CCOCC4)ccc3C2=O)cc1	AmpC inh detg inconclusive, Pf growth 48h inconclusive, Pf growth 96h 10µM
CC1CCCC(NC(=O)COC(=O)c2cc(=O)[nH]c3ccccc23)C1C (configuration not stated)	none (no result: AmpC inh detg, Sm TGR block, Pf growth 48h, Pf growth 96h)
COC(=O)N/N=C(\C)c1ccc(Br)cc1	none (no result: Pf growth 48h)
CCOc1ccc(CCNC(=O)COC(=O)c2cc(S(=O)(=O)N3CCOCC3)ccc2F)cc1OCC	Pf growth 48h inconclusive, Pf growth 96h 13µM
Cc1cnc(CNC(=O)CC2C(=O)NCCN2Cc2ccccc2F)cn1 (configuration not stated)	Pf growth 48h inconclusive
Cc1cccc(COCC(CC(C)C)N2CCN(C(=O)c3ccc(C(F)(F)F)cc3)CCC2=O)c1 (configuration not stated)	Pf growth 48h 10µM, Pf growth 96h inconclusive
Oc1cc(Nc2cccnc2)cc2cccnc12	Pf growth 48h 10.4µM, Pf growth 96h 4.15µM
CN(C)c1cc2c(cc1NC(=O)c1ccc(F)cc1)n(C)c(=O)n2C	none (no result: AmpC no deterg, Pf growth 48h, Pf growth 96h, SARS PLP yeast)
CCOC(=O)c1c(-c2ccccc2)oc2ccc(NS(=O)(=O)c3cc(C)c(C)cc3C)cc12	none (no result: AmpC no deterg, Pf growth 48h, Pf growth 96h, SARS PLP yeast)
